Source: PubChem BioAssay (NCATS)
Values joined by “and” are separate entries in the source; they are usually repeats but may differ in a detail not shown here. Equal values may be shown once. Values without a mark were called inactive. Inconclusive results are not listed. Active and inactive are the calls of the source. Unless noted, calls follow the shape of the dose curve; as a rule, active = well fitted curve in the direction sought with a large enough effect; inconclusive = small, poorly fitted or top-dose-only effect, or another doubt; inactive = no such curve, though single readings can be large; an effect the other way counts as inactive or inconclusive.

Test system: not listed separately
Assay: S16 Schwann cell viability assay (CellTiter-Glo assay) (AID 624031);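 also: native untransfected S16 rat Schwann cells; plate controls were DMSO-treated cells for no effect and cell-free wells for full effect; nearly all actives have a fitted effect of over 70% in size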
Conditions: S16 rat Schwann cells viability, 24 h; series mostly up to 57.5 µM; activity change, negative = cytotoxicity: at the top concentration
Outline: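 Parental S16 cells, 24 h compound, 37 °C. ATP-luminescence viability; DMSO = 0% activity, empty wells as reference; curves classified by fit quality and efficacy.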

Row | SMILES | activity change, negative = cytotoxicity [%]
1 | O=C(O)c1cc(O)c2c(c1)[C@H]([C@H]1c3cc(C(=O)O)cc(O)c3C(=O)c3c(O[C@@H]4OC(CO)C(O)C(O)C4O)cccc31)c1cccc(O[C@@H]3OC(CO)C(O)C(O)C3O)c1C2=O (stereo not given in full) | -6
2 | CC(C)CN(C[C@@H](OP(=O)(O)O)[C@H](Cc1ccccc1)NC(=O)O[C@@H]1CCOC1)S(=O)(=O)c1ccc(N)cc1 | -24.2
3 | CCC(C)n1ncn(-c2ccc(N3CCN(c4ccc(OCC5COC(Cn6cncn6)(c6ccc(Cl)cc6Cl)O5)cc4)CC3)cc2)c1=O (stereo not given) | -27.6

Test system: not listed separately
Assay: S16 Schwann cell PMP22 intronic element firefly luciferase assay (AID 624032); also: nearly all actives have a fitted effect of over 30% in size; also: potency is read from the fitted curve at half-maximal effect;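 as to activity change, negative = inhibition: plate controls were DMSO for no effect and PTC124 positive control mean for full effect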
Conditions: S16 rat Schwann cells, PMP22 element FLuc, 24 h; series mostly up to 57.5 µM; activity change, negative = inhibition: at the top concentration
Outline: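 Rat S16 Schwann cells stably carrying firefly luciferase driven by a PMP22 intronic element, in 10% FBS, treated 24 h at 37 C. ONE-Glo luminescence normalized to PTC124 control and DMSO (0%); curves classed by r2, magnitude and activity.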

Row | SMILES | activity change, negative = inhibition [%] | Potency
4 | O=C(O)c1cc(O)c2c(c1)[C@H]([C@H]1c3cc(C(=O)O)cc(O)c3C(=O)c3c(O[C@@H]4OC(CO)C(O)C(O)C4O)cccc31)c1cccc(O[C@@H]3OC(CO)C(O)C(O)C3O)c1C2=O (stereo not given in full) | -7.92 | 
5 | CC(C)CN(C[C@@H](OP(=O)(O)O)[C@H](Cc1ccccc1)NC(=O)O[C@@H]1CCOC1)S(=O)(=O)c1ccc(N)cc1 | -20.3 | 
6 | CCC(C)n1ncn(-c2ccc(N3CCN(c4ccc(OCC5COC(Cn6cncn6)(c6ccc(Cl)cc6Cl)O5)cc4)CC3)cc2)c1=O (stereo not given) |  | 3.22 µM (active)
7 | CC(C)CN(C[C@@H](O)[C@H](Cc1ccccc1)NC(=O)O[C@H]1CCOC1)S(=O)(=O)c1ccc(N)cc1 | 9.7 | 

Test system: not listed separately
Assay: qHTS assay for small molecule agonists of the antioxidant response element (ARE) signaling pathway (AID 651741; active = well fitted activation curve with a large enough effect in the signal ratio; the % refers to the signal ratio; also: potency is read from the fitted curve at half-maximal effect; as to activation: % of control where 0% means no effect)
Conditions: HepG2 ARE-bla reporter, beta-lactamase FRET ratio, 16 h; series mostly up to 96 µM; activation: at the top concentration
Outline: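 HepG2 ARE-bla reporter cells, 2,000/well; 5 h settle at 37 C/5% CO2; compound pin transfer (23 nL, DMSO); 16 h at 37 C; LiveBLAzer B/G FRET substrate, 2 h RT; fluorescence intensity read.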

Row | SMILES | Potency | activation [%]
8 | CC12CCC(CC1=O)C2(C)C (stereo not given) | inactive | 
9 | O=C(/C=C/c1ccc(O)c(O)c1)O[C@@H](C(=O)O)[C@@H](OC(=O)/C=C/c1ccc(O)c(O)c1)C(=O)O |  | 4.94
10 | CCCCCCCCOC(=O)c1cc(O)c(O)c(O)c1 |  | 12.4
11 | O=C(O)CCCCCCCCC(=O)O |  | -2.71
12 | O=C(Nc1ccccc1)c1ccccc1O | 15.4 µM (active) | 

Test system: not listed separately
Assay: qHTS assay for small molecule activators of the p53 signaling pathway (AID 651743; active = well fitted activation curve with a large enough effect in the signal ratio, not every such curve was filed as active; the % refers to the signal ratio; also: % of control where 0% means no effect)
Conditions: HCT-116 p53RE-bla, beta-lactamase FRET ratio, 16 h; activation: active compounds read high
Outline: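 Reporter: beta-lactamase driven by p53 response elements, stably integrated in HCT-116 cells. Cells seeded at 4,000/well, 5 h preincubation, compound (DMSO) 16 h at 37 C; B/G FRET substrate 2 h RT; fluorescence intensity read.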

Row | SMILES | activation
13 | CC12CCC(CC1=O)C2(C)C (stereo not given) | -2.06% and 2.14%
14 | O=C(/C=C/c1ccc(O)c(O)c1)O[C@@H](C(=O)O)[C@@H](OC(=O)/C=C/c1ccc(O)c(O)c1)C(=O)O | 0.853%
15 | O=C(O)CCCCCCCCC(=O)O | 0.877%
16 | O=C(Nc1ccccc1)c1ccccc1O | 20.6%
17 | C[Si](C)(C)O[Si](C)(C)O[Si](C)(C)C | -8.05%

Test system: not listed separately
Assay: qHTS assay for small molecule activators of the nuclear factor-kappa B (NF-kB) signaling pathway (AID 651749; active = well fitted activation curve with a large enough effect in the signal ratio; the % refers to the signal ratio; also: % of control where 0% means no effect)
Conditions: NF-kB-bla ME-180 cells, beta-lactamase FRET ratio, 16 h; active compounds read high
Outline: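 NF-kB-bla ME-180 cells, 2,000/well; 23 nL compound or DMSO pinned; 16 hr, 37C/5% CO2; beta-lactamase FRET read-out.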

Row | SMILES | activation
18 | CC12CCC(CC1=O)C2(C)C (stereo not given) | -0.0521% and -0.265%
19 | O=C(O)CCCCCCCCC(=O)O | -1.2%
20 | C[Si](C)(C)O[Si](C)(C)O[Si](C)(C)C | -3.32%

Test system: not listed separately
Assay: qHTS assay for environmental chemicals that activate the Aryl hydrocarbon Receptor (AhR) signaling pathway (AID 651777); also: % of control where 0% means no effect; nearly all actives have a fitted effect of over 15% in size
Conditions: 1A2-DRE human hepatoma cells, luciferase, 24 h; activation: active compounds read high
Outline: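 Reporter gene assay: hepatoma cells with DRE/CYP1A2-luciferase, 24 hr compound incubation at 37 C, 5% CO2, luminescence after One-Glo (30 min, RT).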

Row | SMILES | activation
21 | CC12CCC(CC1=O)C2(C)C (stereo not given) | -0.66% and 0.506%
22 | CCCCCCCCOC(=O)c1cc(O)c(O)c(O)c1 | 0.999%
23 | O=C(O)CCCCCCCCC(=O)O | -2.45%
24 | C[Si](C)(C)O[Si](C)(C)O[Si](C)(C)C | -0.707%

Biological target: Peroxisome proliferator-activated receptor alpha (Homo sapiens) (UniProt Q07869)
Assay: qHTS assay for small molecule agonists of the peroxisome proliferator-activated receptor alpha (PPARalpha) signaling pathway (AID 651778); also: % of control where 0% means no effect
Conditions: PathHunter PPARalpha complementation, chemiluminescence, 6 h; max response: active compounds read high
Outline: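 Enzyme-fragment complementation assay in which ligand-bound PPARalpha translocates and forms an active enzyme that generates chemiluminescence. Cells were plated overnight, exposed to compound for 6 hr at 37 C, and then given detection reagent for 60 min at room temperature.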

Chain of Peroxisome proliferator-activated receptor alpha (Homo sapiens) (Q07869 whole entry, looked up): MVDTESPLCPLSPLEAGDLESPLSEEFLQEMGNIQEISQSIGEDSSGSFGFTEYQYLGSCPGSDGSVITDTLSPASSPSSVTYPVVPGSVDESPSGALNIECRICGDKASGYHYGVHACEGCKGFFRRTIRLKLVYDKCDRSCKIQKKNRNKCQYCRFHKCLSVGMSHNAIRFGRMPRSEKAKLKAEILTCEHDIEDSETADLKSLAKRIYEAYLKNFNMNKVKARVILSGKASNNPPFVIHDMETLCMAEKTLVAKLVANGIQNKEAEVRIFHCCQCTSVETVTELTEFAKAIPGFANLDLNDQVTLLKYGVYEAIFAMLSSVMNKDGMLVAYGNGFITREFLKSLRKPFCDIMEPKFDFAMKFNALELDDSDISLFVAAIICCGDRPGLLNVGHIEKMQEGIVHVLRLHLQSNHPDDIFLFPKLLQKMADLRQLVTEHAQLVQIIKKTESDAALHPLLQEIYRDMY

Row | SMILES | max response
25 | CC12CCC(CC1=O)C2(C)C (stereo not given) | -4.19% and 0.373%
26 | O=C(/C=C/c1ccc(O)c(O)c1)O[C@@H](C(=O)O)[C@@H](OC(=O)/C=C/c1ccc(O)c(O)c1)C(=O)O | -4.13%
27 | CCCCCCCCOC(=O)c1cc(O)c(O)c(O)c1 | -2.68%
28 | O=C(O)CCCCCCCCC(=O)O | -0.446%
29 | O=C(Nc1ccccc1)c1ccccc1O | -0.0723%
30 | C[Si](C)(C)O[Si](C)(C)O[Si](C)(C)C | 0.325%

Test system: not listed separately
Assay: qHTS assay for small molecule agonists of the antioxidant response element (ARE) signaling pathway measured by Nrf2-dependant transcriptional activity (AID 720636; active = well fitted curve in the direction sought with a large enough effect in the repeat runs; an effect the other way counts as inactive or inconclusive;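 also: HepG2 cells with an ARE-driven luciferase reporter; % of control where 0% means no effect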)
Conditions: ARE-luc HepG2, Nrf2 luciferase reporter, 16 h; series mostly up to 92.4 µM; activation: at the top concentration
Outline: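 Nrf2-dependent transcription is measured in ARE-luc HepG2 cells: compound is applied for 16 hr at 37 C after a 6 hr attachment period, and luciferase activity is quantified by luminescence using ONE-Glo.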

Row | SMILES | Potency | activation [%]
31 | CC12CCC(CC1=O)C2(C)C (stereo not given) | inactive | 
32 | O=C(/C=C/c1ccc(O)c(O)c1)O[C@@H](C(=O)O)[C@@H](OC(=O)/C=C/c1ccc(O)c(O)c1)C(=O)O |  | -1.12
33 | CCCCCCCCOC(=O)c1cc(O)c(O)c(O)c1 |  | 0.746
34 | O=C(O)CCCCCCCCC(=O)O |  | -0.0246
35 | C[Si](C)(C)O[Si](C)(C)O[Si](C)(C)C |  | -0.216

Test system: not listed separately
Assay: qHTS assay for small molecule agonists of the antioxidant response element (ARE) signaling pathway measured by Nrf2-dependant transcriptional activity - cell viability counter screen (AID 720653; active = well fitted curve in the direction sought with a large enough effect in the repeat runs; an effect the other way counts as inactive or inconclusive; also: % is scaled to controls: 0 for no effect and ±100 for the full control effect)
Conditions: ARE-bla HepG2 viability, CellTiter-Glo ATP luminescence, 16 h; max response: active compounds read low
Outline: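 ARE-bla HepG2 cells treated with compounds for 16 h at 37C; this counter screen measures viability as intracellular ATP by CellTiter-Glo luminescence after 30 min at room temperature.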

Row | SMILES | max response
36 | CC12CCC(CC1=O)C2(C)C (stereo not given) | -1.85% and 2.1%
37 | O=C(/C=C/c1ccc(O)c(O)c1)O[C@@H](C(=O)O)[C@@H](OC(=O)/C=C/c1ccc(O)c(O)c1)C(=O)O | 27.4%
38 | CCCCCCCCOC(=O)c1cc(O)c(O)c(O)c1 | -10.2%
39 | O=C(O)CCCCCCCCC(=O)O | -1.89%
40 | C[Si](C)(C)O[Si](C)(C)O[Si](C)(C)C | 4.82%

Test system: not listed separately
Assay: qHTS assay for cell viability of HEK293 cells (AID 743288); also: % is scaled to controls: 0 for no effect and ±100 for the full control effect; nearly all actives have a fitted effect of over 50% in size
Conditions: ATP luminescence (CellTiter-Glo), 18 h; max response: active compounds read low
Outline: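 Viable-cell counts were inferred from luciferase-based ATP content in HEK293 cells seeded at 2,000/well, pre-incubated ≥5 h, then dosed with DMSO-solubilised compounds for 18 h at 37 C.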

Row | SMILES | max response
41 | CC12CCC(CC1=O)C2(C)C (stereo not given) | -2.81% and -7.37%
42 | O=C(/C=C/c1ccc(O)c(O)c1)O[C@@H](C(=O)O)[C@@H](OC(=O)/C=C/c1ccc(O)c(O)c1)C(=O)O | -0.791%
43 | O=C(O)CCCCCCCCC(=O)O | -12.5%
44 | C[Si](C)(C)O[Si](C)(C)O[Si](C)(C)C | -3.28%

Test system: not listed separately
Assay: qHTS assay for cell viability of the p53RE-bla HCT-116 cell line (AID 743292); also: % is scaled to controls: 0 for no effect and ±100 for the full control effect; nearly all actives have a fitted effect of over 55% in size
Conditions: p53RE-bla HCT-116 viability, ATP luminescence, 16 h; series mostly up to 95 µM; activity change, negative = cytotoxicity: at the top concentration
Outline: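 ATP-based luminescence, 16 h compound exposure at 37 C, p53RE-bla HCT-116 cells at 4,000/well.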

Row | SMILES | Potency | activity change, negative = cytotoxicity [%]
45 | CC12CCC(CC1=O)C2(C)C (stereo not given) | inactive | 
46 | O=C(/C=C/c1ccc(O)c(O)c1)O[C@@H](C(=O)O)[C@@H](OC(=O)/C=C/c1ccc(O)c(O)c1)C(=O)O |  | 2.93
47 | CCCCCCCCOC(=O)c1cc(O)c(O)c(O)c1 |  | -18.4
48 | O=C(O)CCCCCCCCC(=O)O |  | -10.4
49 | O=C(Nc1ccccc1)c1ccccc1O |  | -27.5
50 | C[Si](C)(C)O[Si](C)(C)O[Si](C)(C)C |  | 6.35
